Results published in PubChem BioAssay (EPA / NIEHS).
Activity calls are given as the source filed them. The calls were made as follows: active = hit-call score of the fitted dose curve at least 0.9, where 1 is the maximum; inactive = score below 0.9.

Key:
[1] = ATG_CRE_CIS: Attagene CIS-FACTORIAL HepG2 Assay for human cAMP Responsive Element (CRE) binding protein 3 (AID 2282926); conditions: HepG2 CRE cis-reporter, Attagene multiplexed mRNA; actives raise or lower the signal
In short: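 Assay format: transient reporter transfection of HepG2, 24 h treatment, total RNA isolation with DNase I step. Reporter abundance read by fluorescence after PCR and capillary separation; DMSO-normalised gain or loss fitting.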

[2] = biological target: CCAAT/enhancer-binding protein beta (Homo sapiens) (UniProt P17676); test: ATG_C_EBP_CIS: Attagene CIS-FACTORIAL HepG2 Assay for human CCAAT/Enhancer Binding Protein (C/EBP) beta (AID 2282927); conditions: HepG2 Attagene cis-factorial transcription factor reporter; actives raise or lower the signal
In short: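 Transiently transfected HepG2 (MRTU library, endogenous TF-driven promoters); 24 h dosing; total RNA → oligo(dT) RT → PCR → 6-FAM primer extension → HpaI digest → CE; fit bidirectionally vs DMSO.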

[3] = ATG_CMV_CIS: Attagene CIS-FACTORIAL HepG2 Assay for human CMV (Internal Marker) (AID 2282928); conditions: HepG2 CMV promoter reporter, transcription factor profiling; actives raise or lower the signal;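 also: endpoint acts as a background internal control marker rather than a target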
In short: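 Fluorescence intensity of RT-PCR-derived reporter fragments, resolved by capillary electrophoresis, gives the signal. HepG2 liver cells bearing transfected cis-element reporters were treated 24 h; activity in either direction was fit relative to DMSO-treated controls.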

[4] = ATG_DR4_LXR_CIS: Attagene CIS-FACTORIAL HepG2 Assay for human Liver X Receptor (LXR), DR4 submotif (AID 2282929); conditions: HepG2 Attagene DR4 cis-reporter, mRNA transcription; actives raise or lower the signal
In short: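 The endpoint is DR4-element-driven reporter transcripts after 24 h chemical exposure of transfected HepG2 cells. These were measured via RT-PCR and capillary electrophoresis, and gain or loss of signal was fitted relative to DMSO controls.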

[5] = biological target: Aryl hydrocarbon receptor (Homo sapiens) (UniProt P35869); test: ATG_Ahr_CIS: Attagene CIS-FACTORIAL HepG2 Assay for human Aryl Hydrocarbon Receptor (Ahr) (AID 2282930); conditions: HepG2 AhR cis-factorial reporter transcription; actives raise or lower the signal
In short: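 Read-out: reporter mRNA quantified by RT-PCR with fluorescent primer extension and capillary electrophoresis. Human HepG2 liver cells carried transfected cis-promoter reporter units and were exposed to chemical for 24 h; gain or loss fitted relative to DMSO.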

[6] = ATG_AP_1_CIS: Attagene CIS-FACTORIAL HepG2 Assay for human Activator Protein 1 (AP-1) (AID 2282931); conditions: HepG2 Attagene cis-factorial AP-1 reporter mRNA; actives raise or lower the signal
In short: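 Readout is reporter transcript level from endogenous transcription factor activity, quantified by RT-PCR with fluorescent primer extension and capillary electrophoresis. Transiently transfected HepG2 cells, 24 h exposure. Curves fitted both directions versus DMSO.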

[7] = ATG_AP_2_CIS: Attagene CIS-FACTORIAL HepG2 Assay for human Activator Protein 2 (AP-2) (AID 2282932); conditions: HepG2 AP-2 cis-reporter, Attagene transcription factor profiling; actives raise or lower the signal
In short: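 Liver-derived HepG2 line, cis-reporter system measuring endogenous factors; 24 h dosing; reporter mRNA detected by fluorescent RT-PCR and capillary electrophoresis.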

[8] = ATG_BRE_CIS: Attagene CIS-FACTORIAL HepG2 Assay for human Bone Morphogenetic Protein (BMP) Response Element (BRE) (AID 2282933); conditions: HepG2 BMP response element reporter, Attagene transcription factor profiling; actives raise or lower the signal
In short: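 Endogenous transcription factor activity read in transiently transfected HepG2 cells after 24 h chemical exposure. Bidirectional curve fitting against DMSO; readout is reporter transcript level by RT-PCR with capillary electrophoresis of labelled products.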

[9] = biological target: Retinoic acid receptor alpha (Homo sapiens) (UniProt P10276); test: ATG_DR5_RAR_CIS: Attagene CIS-FACTORIAL HepG2 Assay for human Retinoic Acid Receptor Alpha (RARE), DR5 submotif (AID 2282934); conditions: HepG2 Attagene cis-factorial RARE DR5 reporter, mRNA; actives raise or lower the signal;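 as to AC50: reporter responds to endogenous RAR alpha beta and gamma in HepG2 not RARA alone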
In short: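 Read-out: DR5-driven reporter transcript measured by RT-PCR, 6-FAM primer extension, HpaI digest and capillary electrophoresis. Human HepG2 liver cells carry transiently transfected cis-element reporter constructs; dosing lasts 24 h. Gain or loss of signal fitted against DMSO baseline.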

[10] = biological target: Transcription factor E2F1 (Homo sapiens) (UniProt Q01094); test: ATG_E2F_CIS: Attagene CIS-FACTORIAL HepG2 Assay for human E2F Transcription Factor 1 (AID 2282935); conditions: HepG2 Attagene cis-reporter, E2F reporter RNA transcripts; actives raise or lower the signal
In short: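 Liver-derived HepG2 cells expressing transfected promoter-driven reporter units received test chemical for 24 hours. Signal gains or losses were fitted bidirectionally against DMSO.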

[11] = ATG_E_Box_CIS: Attagene CIS-FACTORIAL HepG2 Assay for human Enhancer Box (E-box) (AID 2282936); conditions: HepG2 E-box cis-reporter transcription, actives raise or lower the signal
In short: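 In this cell-based setup, HepG2 cells bearing transfected promoter-driven reporter units were exposed to chemicals for 24 h; reporter transcripts were amplified, 6-FAM-labelled, cut with HpaI and sized by capillary electrophoresis.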

[12] = ATG_M_61_CIS: Attagene CIS-FACTORIAL HepG2 Assay for M61 Transcription Factor (Internal Marker) (AID 2282937); conditions: HepG2 Attagene CIS-FACTORIAL M61 internal marker reporter; actives raise or lower the signal
In short: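 Readout is reporter mRNA by RT-PCR, fluorescent primer extension and capillary electrophoresis, with gain or loss fitted relative to DMSO. Transfected HepG2 cells carrying endogenous-TF-driven cis reporters were exposed to chemicals for 24 hours.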

[13] = ATG_EGR_CIS: Attagene CIS-FACTORIAL HepG2 Assay for human Early Growth Response 1 (EGR1) (AID 2282938); conditions: HepG2 Attagene CIS-FACTORIAL EGR reporter mRNA; actives raise or lower the signal
In short: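 After 24 h compound exposure, RNA from reporter-transfected HepG2 cells was reverse-transcribed, PCR-amplified, fluorescently labelled and resolved by capillary electrophoresis. EGR1 reporter transcript changes, up or down, were fitted against DMSO, reflecting endogenous transcription-factor activity.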

[14] = ATG_M_19_CIS: Attagene CIS-FACTORIAL HepG2 Assay for M19 Transcription Factor (Internal Marker) (AID 2282939); conditions: HepG2 Attagene CIS-FACTORIAL M19 internal marker reporter; actives raise or lower the signal
In short: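 Internal marker readout, fitted in both directions against DMSO, from HepG2 cells carrying transfected cis-element reporter constructs; RT-PCR and capillary electrophoresis of reporter mRNA after 24 h exposure.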

[15] = ATG_ERE_CIS: Attagene CIS-FACTORIAL HepG2 Assay for Estrogen Response Element (ERE) (AID 2282940); conditions: HepG2 ERE cis-reporter, Attagene RNA transcript; actives raise or lower the signal
In short: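 After 24 h compound treatment, RNA from transfected HepG2 cells was reverse-transcribed, reporter cDNA PCR-amplified, FAM-labelled, HpaI-cut and resolved by capillary electrophoresis. ERE-driven cis reporter transcripts reflect endogenous factors; gain or loss scored against DMSO.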

[16] = ATG_Ets_CIS: Attagene CIS-FACTORIAL HepG2 Assay for human Erythroblast Transformation Specific (ETS) (AID 2282941); conditions: HepG2 ETS cis-reporter transcription, actives raise or lower the signal
In short: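 Multiplexed reporter transcript profiling: HepG2, 24 h treatment, total RNA to cDNA, PCR, 6-FAM labelling, HpaI cut, capillary electrophoresis. Gain- or loss-of-signal fitted against DMSO.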

[17] = biological target: Hepatocyte nuclear factor 3-beta (Homo sapiens) (UniProt Q9Y261); test: ATG_FoxA2_CIS: Attagene CIS-FACTORIAL HepG2 Assay for human Forkhead box A2 (FOXA2) (AID 2282942); conditions: HepG2 cis-reporter transcription factor activity, 24 h; actives raise or lower the signal
In short: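 Endogenous transcription factor activity is captured via cis-element-driven reporter transcripts in transfected HepG2. Total RNA taken at 24 h post-dosing; labelled RT-PCR products resolved by capillary electrophoresis. Gain or loss fitted versus DMSO.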

[18] = ATG_FoxO_CIS: Attagene CIS-FACTORIAL HepG2 Assay for human Forkhead box O (FoxO) (AID 2282943); conditions: HepG2 Attagene cis-reporter, FoxO element, mRNA; actives raise or lower the signal
In short: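 Read-out: fluorescence of 6-FAM-labelled reporter cDNA fragments resolved by capillary electrophoresis. Transiently transfected HepG2 cells were dosed for 24 h; activity fitted in both directions relative to DMSO controls.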

[19] = ATG_GATA_CIS: Attagene CIS-FACTORIAL HepG2 Assay for human GATA Binding Protein (AID 2282944); conditions: HepG2 GATA cis-element reporter, Attagene multiplex mRNA; actives raise or lower the signal
In short: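 Reporter transcripts from a GATA cis-regulated unit, among multiplexed reporters in transfected HepG2 cells, were measured by RT-PCR with capillary electrophoresis after 24 h dosing. Induction or loss scored relative to DMSO.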

[20] = ATG_GLI_CIS: Attagene CIS-FACTORIAL HepG2 Assay for human Zinc Finger Protein GLI1 (AID 2282945); conditions: HepG2, Attagene cis-factorial reporter mRNA, GLI element; actives raise or lower the signal
In short: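 Transiently transfected HepG2 cells report endogenous transcription factor activity via cis-element-driven reporter units. After 24 h compound exposure, reporter mRNA was measured by RT-PCR with capillary electrophoresis; bidirectional fitting against DMSO baseline.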

Measured: AC50

Hepatocyte nuclear factor 3-beta (Homo sapiens), sequence (Q9Y261 whole entry, looked up): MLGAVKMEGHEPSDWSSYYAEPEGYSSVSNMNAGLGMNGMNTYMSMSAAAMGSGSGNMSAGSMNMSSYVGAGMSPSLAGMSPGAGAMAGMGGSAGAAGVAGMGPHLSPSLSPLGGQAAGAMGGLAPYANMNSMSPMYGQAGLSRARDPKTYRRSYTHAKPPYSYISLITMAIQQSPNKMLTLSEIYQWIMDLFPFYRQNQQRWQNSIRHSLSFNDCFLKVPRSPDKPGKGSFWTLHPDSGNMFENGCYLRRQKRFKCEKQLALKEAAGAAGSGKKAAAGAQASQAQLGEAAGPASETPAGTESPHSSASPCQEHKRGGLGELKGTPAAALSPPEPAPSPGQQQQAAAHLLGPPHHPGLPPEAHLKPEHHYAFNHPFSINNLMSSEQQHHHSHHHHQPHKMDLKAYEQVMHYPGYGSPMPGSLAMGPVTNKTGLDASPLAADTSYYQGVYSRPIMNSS
Aryl hydrocarbon receptor (Homo sapiens), sequence (P35869 whole entry, looked up): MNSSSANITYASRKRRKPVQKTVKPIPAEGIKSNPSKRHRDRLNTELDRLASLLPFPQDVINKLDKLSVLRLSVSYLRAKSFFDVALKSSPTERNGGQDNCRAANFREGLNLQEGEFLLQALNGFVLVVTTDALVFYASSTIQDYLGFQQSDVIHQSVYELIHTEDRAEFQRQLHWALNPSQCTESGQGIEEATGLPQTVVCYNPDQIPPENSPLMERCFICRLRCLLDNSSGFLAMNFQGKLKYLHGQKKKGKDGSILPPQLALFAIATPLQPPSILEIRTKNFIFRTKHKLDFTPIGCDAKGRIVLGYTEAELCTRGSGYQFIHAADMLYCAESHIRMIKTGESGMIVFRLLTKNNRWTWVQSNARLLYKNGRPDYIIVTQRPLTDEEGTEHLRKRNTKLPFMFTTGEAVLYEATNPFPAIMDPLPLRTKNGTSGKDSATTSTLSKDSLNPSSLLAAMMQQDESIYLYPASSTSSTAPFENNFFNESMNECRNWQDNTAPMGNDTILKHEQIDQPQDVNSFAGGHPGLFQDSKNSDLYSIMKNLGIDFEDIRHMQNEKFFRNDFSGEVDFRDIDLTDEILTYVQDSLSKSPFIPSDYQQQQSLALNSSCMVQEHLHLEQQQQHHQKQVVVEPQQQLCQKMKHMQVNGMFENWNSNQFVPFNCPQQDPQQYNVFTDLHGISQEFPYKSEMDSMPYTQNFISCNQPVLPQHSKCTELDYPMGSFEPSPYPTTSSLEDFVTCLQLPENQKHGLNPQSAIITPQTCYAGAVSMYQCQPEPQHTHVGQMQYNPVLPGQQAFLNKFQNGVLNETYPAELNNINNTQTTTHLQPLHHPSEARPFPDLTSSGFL
CCAAT/enhancer-binding protein beta (Homo sapiens), sequence (P17676 whole entry, looked up): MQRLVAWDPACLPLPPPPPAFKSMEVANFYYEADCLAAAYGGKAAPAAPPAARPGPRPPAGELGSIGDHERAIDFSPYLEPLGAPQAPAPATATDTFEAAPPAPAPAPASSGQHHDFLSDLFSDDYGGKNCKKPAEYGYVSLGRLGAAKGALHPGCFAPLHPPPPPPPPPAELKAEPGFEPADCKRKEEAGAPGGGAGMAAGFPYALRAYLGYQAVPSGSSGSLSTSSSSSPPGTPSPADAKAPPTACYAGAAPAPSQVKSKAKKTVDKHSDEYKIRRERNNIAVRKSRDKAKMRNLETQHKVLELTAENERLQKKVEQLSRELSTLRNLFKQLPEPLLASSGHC
Retinoic acid receptor alpha (Homo sapiens), sequence (P10276 whole entry, looked up): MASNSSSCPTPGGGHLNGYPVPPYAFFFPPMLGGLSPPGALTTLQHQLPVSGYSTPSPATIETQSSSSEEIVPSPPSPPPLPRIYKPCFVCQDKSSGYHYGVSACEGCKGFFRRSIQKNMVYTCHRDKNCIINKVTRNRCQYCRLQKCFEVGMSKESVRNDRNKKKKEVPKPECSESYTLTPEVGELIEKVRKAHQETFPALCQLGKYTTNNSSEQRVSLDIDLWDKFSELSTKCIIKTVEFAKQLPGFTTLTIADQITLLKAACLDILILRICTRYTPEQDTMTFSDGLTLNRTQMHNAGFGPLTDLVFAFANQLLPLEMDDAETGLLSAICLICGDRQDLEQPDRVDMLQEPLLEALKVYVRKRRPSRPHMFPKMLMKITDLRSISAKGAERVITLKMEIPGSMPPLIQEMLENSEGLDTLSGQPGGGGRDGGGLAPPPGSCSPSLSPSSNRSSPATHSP
Transcription factor E2F1 (Homo sapiens), sequence (Q01094 whole entry, looked up): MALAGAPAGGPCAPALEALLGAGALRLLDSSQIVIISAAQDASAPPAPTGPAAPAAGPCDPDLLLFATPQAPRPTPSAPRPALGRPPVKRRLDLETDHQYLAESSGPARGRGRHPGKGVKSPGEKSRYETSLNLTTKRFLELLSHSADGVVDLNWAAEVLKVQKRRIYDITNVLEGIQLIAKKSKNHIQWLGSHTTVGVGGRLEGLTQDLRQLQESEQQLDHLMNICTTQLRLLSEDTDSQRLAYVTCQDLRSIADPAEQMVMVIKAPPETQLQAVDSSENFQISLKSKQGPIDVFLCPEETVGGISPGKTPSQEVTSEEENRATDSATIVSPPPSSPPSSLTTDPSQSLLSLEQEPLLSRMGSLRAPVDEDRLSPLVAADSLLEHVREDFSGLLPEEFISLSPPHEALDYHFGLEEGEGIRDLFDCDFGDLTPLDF

CC1=NC(C)OC1C (stereo not given)
active: [3] 153 µM | [6] 100 µM
inactive: all other assays above

COc1ccc(-c2coc3cc(O)ccc3c2=O)cc1
active: [5] 20 µM | [15] 2.23 µM
inactive: all other assays above

FC(F)(F)C(=NOCC1OCCO1)c1ccc(Cl)cc1
active: [4] 38.1 µM | [8] 150 µM
inactive: all other assays above

Oc1ccc(Cl)cc1Cc1cc(Cl)ccc1O
active: [1] 3.51 µM | [4] 7.95 µM | [6] 17.6 µM | [7] 15.4 µM | [8] 3.46 µM | [9] 3.08 µM | [13] 8.39 µM | [15] 3.04 µM | [16] 6.68 µM
inactive: all other assays above

NCCCN1CCN(CCCN)CC1
inactive: all assays above

COc1cc(NC(=O)CC(C)=O)c(OC)cc1Cl
active: [5] 40.1 µM
inactive: all other assays above

CC1=Nc2ccc3ccccc3c2C1(C)C
active: [3] 66.4 µM | [6] 66 µM | [8] 65.7 µM
inactive: all other assays above
